Measured values taken from PubChem BioAssay.

molecular target: Nuclear receptor coactivator 1 (Homo sapiens) (UniProt Q15788); assay: SRC1 coactivator transcriptional activity inhibitors, confirmation, cell-based, luminescence, quadruplicate (AID 588820); conditions: HEK293 GAL4-SRC1 luciferase reporter, at 3.6 µM, active compounds read high;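 also: 0% = DMSO wells and 100% = gossypol 36 µM treated wells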
Sequence (Q15788 whole entry, looked up, the tested form may be a part): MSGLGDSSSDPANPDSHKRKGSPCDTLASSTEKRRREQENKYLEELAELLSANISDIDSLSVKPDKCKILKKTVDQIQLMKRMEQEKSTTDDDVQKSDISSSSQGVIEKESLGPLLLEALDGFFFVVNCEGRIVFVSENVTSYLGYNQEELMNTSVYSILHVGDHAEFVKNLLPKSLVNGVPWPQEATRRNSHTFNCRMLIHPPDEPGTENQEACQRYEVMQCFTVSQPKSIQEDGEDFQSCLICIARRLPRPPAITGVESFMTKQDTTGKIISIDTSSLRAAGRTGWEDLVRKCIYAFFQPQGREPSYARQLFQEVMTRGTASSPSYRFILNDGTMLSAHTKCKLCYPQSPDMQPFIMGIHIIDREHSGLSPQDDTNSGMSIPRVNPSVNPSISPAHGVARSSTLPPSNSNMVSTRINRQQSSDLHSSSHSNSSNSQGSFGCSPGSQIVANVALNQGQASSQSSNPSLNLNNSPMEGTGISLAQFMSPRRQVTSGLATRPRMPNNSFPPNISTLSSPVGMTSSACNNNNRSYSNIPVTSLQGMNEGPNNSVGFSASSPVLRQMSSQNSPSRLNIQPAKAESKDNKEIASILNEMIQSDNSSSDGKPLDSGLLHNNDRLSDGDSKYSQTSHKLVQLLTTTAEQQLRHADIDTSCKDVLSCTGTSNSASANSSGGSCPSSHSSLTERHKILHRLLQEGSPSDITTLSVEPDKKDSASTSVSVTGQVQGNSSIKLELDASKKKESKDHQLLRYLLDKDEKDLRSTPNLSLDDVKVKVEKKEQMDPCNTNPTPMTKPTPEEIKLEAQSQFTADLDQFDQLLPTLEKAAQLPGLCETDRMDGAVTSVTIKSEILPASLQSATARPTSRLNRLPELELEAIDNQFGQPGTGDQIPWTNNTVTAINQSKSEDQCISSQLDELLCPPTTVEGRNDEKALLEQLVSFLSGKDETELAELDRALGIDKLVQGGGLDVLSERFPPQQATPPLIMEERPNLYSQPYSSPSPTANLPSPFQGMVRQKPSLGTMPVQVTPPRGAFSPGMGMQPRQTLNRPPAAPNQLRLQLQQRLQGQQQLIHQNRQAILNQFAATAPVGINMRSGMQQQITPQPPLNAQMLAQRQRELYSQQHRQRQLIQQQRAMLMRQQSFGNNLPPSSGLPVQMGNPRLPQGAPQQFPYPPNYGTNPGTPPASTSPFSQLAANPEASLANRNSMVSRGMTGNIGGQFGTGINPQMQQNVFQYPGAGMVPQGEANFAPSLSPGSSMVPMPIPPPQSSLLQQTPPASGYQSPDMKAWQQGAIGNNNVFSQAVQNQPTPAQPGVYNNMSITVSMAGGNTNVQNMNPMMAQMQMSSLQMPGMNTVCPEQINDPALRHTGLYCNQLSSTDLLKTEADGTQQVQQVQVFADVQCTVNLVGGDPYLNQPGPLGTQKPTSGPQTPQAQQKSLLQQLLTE

inhibition, inactive:
O=C(c1ccccc1Sc1ccccc1[N+](=O)[O-])N1CCCCC1 10.1%
N=c1c(C(=O)NCCc2ccccc2)cc2c(=O)n3ccccc3nc2n1CCCN1CCOCC1 6.5%
O=C(Nc1ccncc1)c1cccc(S(=O)(=O)N2CCc3ccccc32)c1 -21.8%
Cc1cc(C(=O)OCC(=O)N2CC(C)OC(C)C2)c(C)n1-c1ccccc1 (stereo not given) -17%
Cc1ccc(C2C3=C(CC(C)(C)CC3=O)OC3=C2C(=O)CC(C)(C)C3)cc1 0%
O=c1[nH]cnc2sc3c(c12)CCCC3 10.8%
Cc1cc(C)n(-c2ccc(C(=O)Nc3ccc(C)c(S(=O)(=O)N4CCOCC4)c3)cc2)n1 0.36%
Cc1ccc(S(=O)(=O)N(C)c2ccc(C(=O)Nc3ccccc3C(=O)N3CCOCC3)cc2)cc1 -10.1%
COc1cc(C(C)=O)ccc1OCC(=O)Nc1ccccc1N1CCCCC1 9.15%
Cc1ccc(NS(=O)(=O)c2ccc(C(=O)NC3CCN(Cc4ccccc4)CC3)cc2)cc1 -9.12%
Cc1ccc(S(=O)(=O)Nc2c(NC3CCCCC3)c3ccccc3oc2=O)c(C)c1 15.7%
CCN(c1ccccc1)S(=O)(=O)c1cc(C(=O)Nc2ccc(Br)cc2)ccc1F 16.9%
CCC(C(=O)OCC(=O)Nc1cc(Cl)cc(Cl)c1)c1ccccc1 (stereo not given) -0.98%
COc1cccc(/C=N/NC(=O)CNC(=O)C2COc3ccccc3O2)c1O (stereo not given) 21.7%
CCOc1ccc(CSC(=N)N)cc1Cl -21.1%
COC(=O)c1ccc2c(c1)NC(=O)c1ccccc1S2 -8.66%
O=C(COc1ccc(S(=O)(=O)Nc2ccccc2)cc1)NCc1ccncc1 -7.07%
Cc1ccc(NC(=O)c2cc(=O)c3ccccc3o2)cc1S(=O)(=O)N1CCCCC1 -9.96%
COc1ccc(CNC(=O)C(c2ccc(C)cc2)N(Cc2cccs2)C(=O)c2ccc3c(c2)OCCO3)cc1 (stereo not given) -13.9%
CCC(C)c1ccc(C(C)NC(=S)NCc2ccc(F)cc2)cc1 (stereo not given) -3.08%
COc1ccc2c(c1)c(C(=O)CN1CCN(Cc3ccccc3)CC1)c(C)n2C -13.6%
COc1ccccc1C1NC(=O)NC(C)=C1C(=O)OC1CCCC(C)C1 (stereo not given) 6.58%
CC1=C(C(=O)OC2CCCCC2)C(c2ccc(C)o2)C2=C(CC(C)(C)CC2=O)N1 (stereo not given) -5.08%
O=C(NC1CCCCC1)C(c1ccc(F)cc1)N(Cc1ccco1)C(=O)c1csnn1 (stereo not given) -14.3%
CCN(CC)CCNc1nc2cc(OC)c(OC)cc2c2nc(-c3ccccc3)nn12 9.19%
CCN(CC)c1ccc(NC(=O)CSc2n[nH]c(-c3ccco3)n2)cc1 -8.8%
COc1ccc(S(=O)(=O)N2CCOC23CCN(S(=O)(=O)c2ccc(Cl)cc2)CC3)cc1 -7.54%
O=C(NCc1cccc(C(F)(F)F)c1)c1csc([C@@H]2O[C@H](CO)[C@H](O)[C@H](O)[C@H]2O)n1 -9.94%
CCCCCCn1c(NCC)nc2c1c(=O)n(C)c(=O)n2C -1.77%
CCOc1ccc(CCN2C(=S)N([C@@H](Cc3ccc(O)cc3)CN3CCC[C@@H]3CN3C(=S)NC[C@@H]3CC(C)C)C[C@@H]2CC(C)C)cc1 -13%
O=C(NC1CC(=O)N(c2ccccc2)C1)C1CC1 (stereo not given) -3.45%
Cc1cc(OCCCN2CCCC2)ccc1Cl -14.7%
CCOC(=O)c1cc(C#N)c(SCC(=O)OC)[nH]c1=O 1.73%
CCCCN(C(=O)/C=C/c1ccccc1)C1CCS(=O)(=O)C1 (stereo not given) -6.12%
COc1ccc(CN(CC(=O)NCc2ccccc2)C(=O)CCC(=O)Nc2cc(C)ccn2)cc1 -7.07%
COC(=O)c1ccc(C(=O)N2CCCC(Nc3ccc(F)c(F)c3)C2)cc1 (stereo not given) -59.6%
CN(C)CCNC(=O)c1cccc2nc3c(ccc4ccccc43)nc12 30.5%
COc1ccc(NC(=O)/C(C#N)=C\c2cc(C)n(-c3ccc4c(c3)OCO4)c2C)cc1 -34.8%
Cc1ccccc1C(OCC(O)CN1CCN(CCO)CC1)c1ccccc1 (stereo not given) -13.1%
Cc1cc(C)n(-c2ccc(C(=O)Nc3ccc(S(=O)(=O)NCc4ccco4)cc3)cc2)n1 -5.13%
